Measurements: PubChem BioAssay AID1159580 (chemical genetic matrix, 2015)
Values joined by “and” are separate entries in the source; they are usually repeats but may differ in a detail not shown here. Equal entries are not always repeated. Out of some 5,500 compounds screened, about 2,000 (36%) were called active. About 18% were inconclusive and are not listed. Rule as the data show it: active = normalized growth mostly below about 0.91 (no sharp cut-off); inconclusive = no clear call, values can overlap the other calls; inactive = mostly above about 0.92. The list shows a part of the results.

Experiment: chemical genetic growth profiling, strain panel (AID 1159580);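 also: tested at 20 µM; growth read once vehicle control cultures reached saturation at 30 °C; 1 = growth at the plate median or of vehicle wells; lower values mean less growth of the strain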
Settings: S. cerevisiae deletion strains, growth OD

Measured: normalized growth

CC(=O)OCC(=O)[C@@]1(O)CCC2C3CCC4=CC(=O)CC[C@]4(C)[C@@]3(F)[C@@H](O)C[C@@]21C (stereo partly specified)
inactive: locus YAL021C, strain ccr4, active compounds read low 1.03 | locus YAL026C, strain drs2, active compounds read low 1.01 | locus YAL030W, strain snc1, active compounds read low 1.01 | locus YBL061C, strain skt5, active compounds read low 1.01 | locus YBR009C, strain hhf1, active compounds read low 1.01 | locus YBR021W, strain FUR4, active compounds read low 1.01 | locus YBR023C, strain chs3, active compounds read low 1.03 | locus YBR171W, strain sec66, active compounds read low 1.04 | locus YBR229C, strain ROT2, active compounds read low 1 | locus YBR231C, strain swc5, active compounds read low 0.993 | locus YBR279W, strain paf1, active compounds read low 1.02 | locus YCL011C, strain gbp2, active compounds read low 1.02 | locus YCL016C, strain dcc1, active compounds read low 1.02 | locus YCL029C, strain bik1, active compounds read low 0.995 | locus YCL061C, strain MRC1, active compounds read low 1.02 | locus YCL069W, strain vba3, active compounds read low 1.02 | locus YCR088W, strain abp1, active compounds read low 1.01 | locus YDL005C, strain med2, active compounds read low 1.02 | locus YDL035C, strain GPR1, active compounds read low 0.992 | locus YDL040C, strain nat1, active compounds read low 1 | locus YDL074C, strain BRE1, active compounds read low 1.02 | locus YDL101C, strain DUN1, active compounds read low 1.01 | locus YDL185W, strain tfp1, active compounds read low 0.995 | locus YDL192W, strain arf1, active compounds read low 1 | locus YDR001C, strain nth1, active compounds read low 1.01 | locus YDR069C, strain doa4, active compounds read low 1.01 | locus YDR101C, strain arx1, active compounds read low 0.981 | locus YDR137W, strain rgp1, active compounds read low 1.02 | locus YDR159W, strain sac3, active compounds read low 0.997 | locus YDR162C, strain NBP2, active compounds read low 0.998 | locus YDR195W, strain ref2 1 | locus YDR297W, strain sur2, active compounds read low 1 | locus YDR318W, strain mcm21, active compounds read low 1 | locus YDR334W, strain swr1, active compounds read low 1.03 | locus YDR335W, strain msn5, active compounds read low 1.01 | locus YDR388W, active compounds read low 1 | locus YDR392W, strain spt3, active compounds read low 0.989 | locus YDR502C, strain sam2, active compounds read low 1 | locus YEL003W, strain gim4, active compounds read low 1 | locus YEL037C, strain rad23, active compounds read low 1.01 | locus YEL061C, strain CIN8 (second series), active compounds read low 1.01 | locus YEL061C, strain CIN8, active compounds read low 1 | locus YER015W, strain faa2, active compounds read low 1 | locus YER016W, strain bim1, active compounds read low 1 | locus YER110C, active compounds read low 1 | locus YER111C, strain swi4, active compounds read low 1.02 | locus YER155C, strain BEM2 (second series), active compounds read low 1.01 | locus YER155C, strain BEM2, active compounds read low 1.01 | locus YER167W, strain BCK2, active compounds read low 1.01 | locus YFR010W, strain ubp6, active compounds read low 1.02 | locus YGL078C, strain dbp3, active compounds read low 1.01 | locus YGL086W, strain mad1, active compounds read low 0.989 | locus YGL167C, strain pmr1, active compounds read low 1.01 | locus YGL173C, strain kem1, active compounds read low 1.02 | locus YGL227W, strain vid30, active compounds read low 1.02 | locus YGL240W, strain doc1, active compounds read low 1.01 | locus YGL248W, strain PDE1, active compounds read low 1.01 | locus YGL253W, strain hxk2, active compounds read low 1.01 | locus YGR135W, strain pre9, active compounds read low 1.03 | locus YGR252W, strain gcn5, active compounds read low 1.05 | locus YHR013C, strain ard1, active compounds read low 1.04 | locus YHR027C, strain rpn1, active compounds read low 1.03 | locus YHR030C, strain SLT2, active compounds read low 0.997 and 1.01 | locus YHR079C, strain IRE1 (second series), active compounds read low 1.01 | locus YHR079C, strain IRE1, active compounds read low 0.995 | locus YHR094C, strain hxt1, active compounds read low 1.01 | locus YHR129C, strain ARP1, active compounds read low 1.01 | locus YHR142W, strain chs7, active compounds read low 1.01 | locus YHR200W, strain rpn10, active compounds read low 0.996 | locus YIL066C, strain RNR3, active compounds read low 0.995 | locus YIL073C, strain SPO22, active compounds read low 1.03 | locus YIL125W, strain kgd1, active compounds read low 1 | locus YIR030C, strain dcg1, active compounds read low 0.998 | locus YJL092W, strain hpr5, active compounds read low 1.02 | locus YJL095W, strain BCK1 (second series), active compounds read low 1.01 | locus YJL095W, strain BCK1, active compounds read low 1.03 and 1 | locus YJL115W, strain asf1, active compounds read low 1.03 | locus YJL129C, strain trk1, active compounds read low 1.03 | locus YJL134W, strain LCB3, active compounds read low 1.01 | locus YJL154C, strain vps35, active compounds read low 1.01 | locus YJL164C, strain tpk1, active compounds read low 1.01 | locus YJL166W, strain qcr8, active compounds read low 1.02 | locus YJL168C, strain set2, active compounds read low 1.01 | locus YJL187C, strain SWE1 (second series), active compounds read low 1.01 | locus YJL187C, strain SWE1, active compounds read low 1.01 | locus YJR043C, strain POL32, active compounds read low 0.993
